Measurements: PubChem BioAssay (NCATS)
Inconclusive results are not listed. The source made the active and inactive calls. Unless noted, calls come from the whole dose curve.

How the values were obtained:
[1] = biological target: Bile acid receptor (Homo sapiens) (UniProt Q96RI1); assay: qHTS assay for small molecule antagonists of farnesoid X receptor signaling (AID 588526); note: % is set by controls: 0 for no effect and ±100 for the full control effect
Method in brief: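 Beta-lactamase reporter antagonist mode: HEK293T FXR-UAS-bla cells, titrated compound, CDCA stimulation, 16 h 37 C, CCF4 dye 2 h RT. Data normalized to CDCA 50 uM and DMSO; Hill-fit IC50.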

[2] = biological target: Glucocorticoid receptor (Homo sapiens) (UniProt P04150); assay: qHTS assay for small molecule agonists of glucocorticoid receptor signaling (AID 588532; active = well fitted curve in the direction sought with a large enough effect in the signal ratio, with a control signal flat; the % refers to the signal ratio;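 note: 100% = dexamethasone at 0.1 µM and 0% = DMSO only wells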); conditions: HeLa MMTV-bla, beta-lactamase ratio, agonist, 18 h; stronger effect = higher value; percent of dexamethasone control, DMSO zero
Glucocorticoid receptor (Homo sapiens), sequence (P04150 whole entry, looked up): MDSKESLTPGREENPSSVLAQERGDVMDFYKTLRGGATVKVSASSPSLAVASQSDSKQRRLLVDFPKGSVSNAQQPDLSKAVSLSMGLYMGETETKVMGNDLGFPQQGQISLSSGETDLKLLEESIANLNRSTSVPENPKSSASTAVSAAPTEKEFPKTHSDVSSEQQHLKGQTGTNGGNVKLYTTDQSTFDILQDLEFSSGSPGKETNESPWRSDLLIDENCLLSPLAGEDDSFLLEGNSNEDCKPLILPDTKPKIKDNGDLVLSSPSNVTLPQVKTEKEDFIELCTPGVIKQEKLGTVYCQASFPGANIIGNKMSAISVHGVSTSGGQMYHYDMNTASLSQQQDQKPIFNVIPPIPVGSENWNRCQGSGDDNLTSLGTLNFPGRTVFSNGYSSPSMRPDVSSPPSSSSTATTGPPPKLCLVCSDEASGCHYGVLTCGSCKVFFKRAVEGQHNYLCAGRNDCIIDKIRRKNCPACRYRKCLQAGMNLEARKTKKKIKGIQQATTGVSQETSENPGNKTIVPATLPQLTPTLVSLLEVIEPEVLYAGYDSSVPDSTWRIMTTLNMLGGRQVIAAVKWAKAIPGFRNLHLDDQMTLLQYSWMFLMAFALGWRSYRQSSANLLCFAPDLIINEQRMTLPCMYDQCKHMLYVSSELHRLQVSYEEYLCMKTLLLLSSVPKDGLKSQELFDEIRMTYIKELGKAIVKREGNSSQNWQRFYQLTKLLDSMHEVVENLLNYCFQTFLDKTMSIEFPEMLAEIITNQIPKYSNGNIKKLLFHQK
Method in brief: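 Agonist-mode qHTS: GRE-driven beta-lactamase in HeLa cells exposed 18 h to titrated compounds (up to 92 uM), then CCF4 ratio read after 2 h at RT; Hill-fitted EC50, efficacy relative to 0.1 uM dexamethasone.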

[3] = biological target: Glucocorticoid receptor (Homo sapiens) (UniProt P04150); assay: qHTS assay for small molecule antagonists of glucocorticoid receptor signaling (AID 588533; active = well fitted inhibition curve with a large enough effect in the signal ratio, with a control signal flat, not every such curve was filed as active; the % refers to the signal ratio;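 note: cells stimulated with 2 nM dexamethasone as agonist; % is set by controls: 0 for no effect and ±100 for the full control effect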)
Method in brief: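 Antagonist-mode qHTS: compound titrations added to GRE-bla HeLa cells, then dexamethasone 2 nM final; 18 h, 37 C. CCF4 FRET fluorescence normalized to dexamethasone and DMSO; IC50 from Hill fit.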

[4] = qHTS assay for small molecule antagonists of peroxisome proliferator-activated receptor delta signaling (AID 588535; active = well fitted inhibition curve with a large enough effect in the signal ratio, with a control signal flat, not every such curve was filed as active; the % refers to the signal ratio;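 for max response: cells co-treated with a PPAR-delta agonist as stimulator during compound exposure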); conditions: HEK293T PPARd-UAS-bla, beta-lactamase FRET ratio, 18 h; 460 nm channel
Method in brief: (§1)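 Antagonist-mode qHTS using GeneBLAzer PPAR-delta-UAS-bla HEK293T cells; compound exposure 18 hrs at 37 C over a titration. Ratiometric CCF4 fluorescence at 460/530 nm; concentration-response points fitted to the Hill equation.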

[5] = biological target: Peroxisome proliferator-activated receptor delta (Homo sapiens) (UniProt Q03181); assay: as above
Peroxisome proliferator-activated receptor delta (Homo sapiens), sequence (Q03181 whole entry, looked up): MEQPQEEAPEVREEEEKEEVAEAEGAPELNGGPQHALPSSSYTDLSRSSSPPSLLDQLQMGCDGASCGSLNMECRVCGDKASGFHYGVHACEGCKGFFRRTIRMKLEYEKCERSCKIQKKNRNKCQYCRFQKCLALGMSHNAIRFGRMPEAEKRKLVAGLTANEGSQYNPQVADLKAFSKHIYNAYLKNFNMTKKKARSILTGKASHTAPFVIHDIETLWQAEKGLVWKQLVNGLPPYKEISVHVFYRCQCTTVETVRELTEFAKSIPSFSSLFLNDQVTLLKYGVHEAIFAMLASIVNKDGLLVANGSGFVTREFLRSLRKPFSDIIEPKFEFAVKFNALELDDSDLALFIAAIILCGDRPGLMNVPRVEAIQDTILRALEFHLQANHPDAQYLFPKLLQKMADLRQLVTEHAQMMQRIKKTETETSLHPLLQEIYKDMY
Method in brief: as §1

[6] = biological target: Peroxisome proliferator-activated receptor gamma (Homo sapiens) (UniProt P37231); assay: qHTS assay for small molecule antagonists of peroxisome proliferator-activated receptor gamma signaling (AID 588537; active = well fitted inhibition curve with a large enough effect in the signal ratio, with a control signal flat, not every such curve was filed as active; the % refers to the signal ratio;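 note: reporter cells co-stimulated with 50 nM rosiglitazone agonist during compound treatment; % of control where 0% means no effect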)
Peroxisome proliferator-activated receptor gamma (Homo sapiens), sequence (P37231 whole entry, looked up): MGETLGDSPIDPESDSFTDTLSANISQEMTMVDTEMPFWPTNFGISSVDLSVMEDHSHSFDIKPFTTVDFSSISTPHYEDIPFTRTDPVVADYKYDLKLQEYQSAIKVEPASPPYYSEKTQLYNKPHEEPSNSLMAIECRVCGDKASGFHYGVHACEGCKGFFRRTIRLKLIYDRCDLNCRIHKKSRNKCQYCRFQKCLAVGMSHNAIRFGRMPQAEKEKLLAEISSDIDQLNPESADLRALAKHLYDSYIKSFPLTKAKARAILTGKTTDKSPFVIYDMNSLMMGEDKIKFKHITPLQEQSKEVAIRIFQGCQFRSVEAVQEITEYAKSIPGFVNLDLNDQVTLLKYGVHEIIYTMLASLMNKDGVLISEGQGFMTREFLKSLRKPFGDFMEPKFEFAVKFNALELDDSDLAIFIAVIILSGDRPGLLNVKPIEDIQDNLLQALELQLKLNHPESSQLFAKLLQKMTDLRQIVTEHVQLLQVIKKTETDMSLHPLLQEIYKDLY
Method in brief: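 Cell-based beta-lactamase assay; GW9662 served as the antagonist control. Stimulation used rosiglitazone, final 50 nM, 16 h, 37 C.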

[7] = biological target: Vitamin D3 receptor (Homo sapiens) (UniProt P11473); assay: qHTS assay for small molecule antagonists of vitamin D receptor signaling (AID 588541);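 note: receptor activated by calcitriol during compound treatment; series mostly up to about 77 µM; % is set by controls: 0 for no effect and ±100 for the full control effect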
Vitamin D3 receptor (Homo sapiens), sequence (P11473 whole entry, looked up): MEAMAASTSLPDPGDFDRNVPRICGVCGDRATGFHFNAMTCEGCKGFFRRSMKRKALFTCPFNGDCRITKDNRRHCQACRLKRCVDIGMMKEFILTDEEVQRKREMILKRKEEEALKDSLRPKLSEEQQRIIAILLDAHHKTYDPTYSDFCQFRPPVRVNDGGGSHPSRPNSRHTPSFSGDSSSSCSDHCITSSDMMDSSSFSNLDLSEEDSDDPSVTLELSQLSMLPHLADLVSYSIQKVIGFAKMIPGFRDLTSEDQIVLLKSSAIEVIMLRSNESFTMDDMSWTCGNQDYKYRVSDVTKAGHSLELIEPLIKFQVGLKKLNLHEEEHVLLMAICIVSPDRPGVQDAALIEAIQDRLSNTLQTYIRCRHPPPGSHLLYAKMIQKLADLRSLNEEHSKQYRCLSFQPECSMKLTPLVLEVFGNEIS
Method in brief: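 Antagonist-mode beta-lactamase reporter assay: HEK293T VDR-UAS-bla cells were exposed to titrated compound alongside 1-alpha,25-dihydroxyvitamin D3 at 3 nM final for 16 h. Values were normalized to the 50 nM agonist control and DMSO basal, with IC50 and efficacy from Hill equation fits.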

[8] = biological target: Vitamin D3 receptor (Homo sapiens) (UniProt P11473); assay: qHTS assay for small molecule agonists of vitamin D receptor signaling (AID 588543);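 note: 0% = DMSO basal and 100% = reference agonist control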
Method in brief: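 Agonist-mode beta-lactamase reporter: HEK293T VDR-UAS-bla cells in charcoal-stripped 2% FBS, compound series 16 h 37 C, CCF4 2 h RT. EC50 from Hill fit, scaled against DMSO and 50 nM calcitriol control.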

[9] = biological target: Thyroid hormone receptor beta (Homo sapiens) (UniProt P10828); assay: qHTS assay for small molecule agonists of thyroid hormone receptor beta signaling (AID 588545);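 note: 0% = DMSO only and 100% = 10 nM T3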
Thyroid hormone receptor beta (Homo sapiens), sequence (P10828 whole entry, looked up): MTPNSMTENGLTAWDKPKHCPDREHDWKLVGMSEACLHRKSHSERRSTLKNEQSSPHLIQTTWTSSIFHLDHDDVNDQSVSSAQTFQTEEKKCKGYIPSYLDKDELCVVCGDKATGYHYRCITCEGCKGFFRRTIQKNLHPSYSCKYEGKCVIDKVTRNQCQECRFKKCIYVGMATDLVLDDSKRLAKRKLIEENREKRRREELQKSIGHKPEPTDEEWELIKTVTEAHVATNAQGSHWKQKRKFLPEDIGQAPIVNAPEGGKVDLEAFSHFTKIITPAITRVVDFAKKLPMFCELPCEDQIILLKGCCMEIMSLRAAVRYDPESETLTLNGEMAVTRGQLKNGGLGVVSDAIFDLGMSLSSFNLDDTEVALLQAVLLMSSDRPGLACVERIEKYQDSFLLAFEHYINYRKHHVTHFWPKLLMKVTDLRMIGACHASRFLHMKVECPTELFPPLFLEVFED
Method in brief: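 Stimulation of a TR-driven beta-lactamase reporter was quantified in GripTite HEK 293 cells. Compound series ran for 18 hrs; curves were normalized to T3 and DMSO controls and fitted to yield EC50.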

[10] = qHTS assay for small molecule antagonists of retinoid X receptor alpha signaling (AID 588546); conditions: HEK293T RXRa-UAS-bla, beta-lactamase ratio, antagonist mode; measured here: W530 green channel, cytotoxicity proxy;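 note: cells stimulated with 9-cis-retinoic acid as agonist; % is set by controls: 0 for no effect and ±100 for the full control effect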
Method in brief: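 Beta-lactamase reporter inhibition, read as CCF4 fluorescence ratio (ex 405, em 460/530 nm) after 2 h at RT. HEK293T UAS-bla cells, 2500/well, were stimulated with 9-cis-RA at 500 or 100 nM final alongside test compound for 18 h at 37 C.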

Bile acid receptor (Homo sapiens), sequence (Q96RI1 whole entry, looked up): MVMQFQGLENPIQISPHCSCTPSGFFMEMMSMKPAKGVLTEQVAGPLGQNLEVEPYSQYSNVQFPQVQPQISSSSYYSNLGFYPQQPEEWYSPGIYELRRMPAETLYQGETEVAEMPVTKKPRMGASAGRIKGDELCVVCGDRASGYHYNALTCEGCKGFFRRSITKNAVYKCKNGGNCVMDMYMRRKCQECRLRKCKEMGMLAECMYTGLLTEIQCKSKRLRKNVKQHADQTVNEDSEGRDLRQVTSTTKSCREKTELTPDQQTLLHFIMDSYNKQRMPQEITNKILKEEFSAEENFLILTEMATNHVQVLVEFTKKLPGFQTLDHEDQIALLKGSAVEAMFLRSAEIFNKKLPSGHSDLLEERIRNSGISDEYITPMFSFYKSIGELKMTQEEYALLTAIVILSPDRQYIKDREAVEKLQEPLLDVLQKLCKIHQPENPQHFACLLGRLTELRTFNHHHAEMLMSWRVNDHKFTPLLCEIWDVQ

O=C(O)CCCc1c[nH]c2ccccc12
35.4%: max response [4]
7.98%: max response [10]
inactive: outcome [1] | activation [2] -4.22% | outcome [3] | outcome [5] | outcome [6] | outcome [7] | outcome [8] | outcome [9]
